Measurements as given in PubChem BioAssay AID492993 (Johns Hopkins Ion Channel Center, 2010).
Among all 4,900 compounds or so, about 200 (4.1%) were called active.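 The calls were made as follows: active = thallium signal drop more than 5 SD beyond the mean of the no-compound control wells, seen in both duplicate plates; inactive = the rest.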 Shown is part of a subset that was picked to be rich in actives.

Each molecule was assayed against Inward rectifier potassium channel 2 (Mus musculus) (UniProt P35561) (assay: mouse Kir2.1 channel inhibition, confirmation, selectivity assay for KCNK9 modulator project, cell-based, HEK293, thallium flux (AID 492993;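 as to inhibition: signal is fluorescence rise after thallium addition divided by baseline fluorescence; plate controls were assay buffer only for no effect and full block by chlorpromazine control for full effect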)). Conditions: Kir2.1 cells, FluxOR thallium flux fluorescence, at 10 µM; active compounds read high.
Inward rectifier potassium channel 2 (Mus musculus), sequence (P35561 whole entry, looked up): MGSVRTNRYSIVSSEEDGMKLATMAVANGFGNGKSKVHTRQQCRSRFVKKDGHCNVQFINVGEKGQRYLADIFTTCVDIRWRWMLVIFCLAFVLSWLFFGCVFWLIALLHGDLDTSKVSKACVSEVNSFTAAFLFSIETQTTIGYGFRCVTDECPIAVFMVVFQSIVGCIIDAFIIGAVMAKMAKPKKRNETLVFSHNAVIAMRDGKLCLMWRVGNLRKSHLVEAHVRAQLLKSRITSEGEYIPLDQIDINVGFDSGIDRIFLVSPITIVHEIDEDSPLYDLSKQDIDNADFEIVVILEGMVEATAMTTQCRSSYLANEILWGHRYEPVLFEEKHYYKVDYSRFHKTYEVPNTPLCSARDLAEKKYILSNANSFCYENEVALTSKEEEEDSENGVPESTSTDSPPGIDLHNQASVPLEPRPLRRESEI
`CCCCCCCCCCCCn1ccc(=N)cc1` was tested, and the inhibition was 75% (active).
With `CC(C)(C)c1ccc(OC(=O)N2CCCCC2)cc1` the inhibition was “inactive”.
For `CC(C)(C)c1ccc(CN2C(=O)CN=C(c3ccccc3)c3ccccc32)cc1`, the inhibition was “inactive”.
With `CCCCCCN=C(CC)c1c(O)n(CCCC)c(=O)[nH]c1=O` the inhibition was “inactive”.
For `CCOC(=O)C1SC2(C(F)(F)C(F)F)CC1(O)c1c(c(OC)c3occc3c1OC)O2` (stereo not given), the inhibition was “inactive”.
